Assay results: the supplement of paper PMC11172423

These molecules were tested on Madurella mycetomatis MM55 (assay: growth relative to untreated control; higher = less inhibition, active = 20 or less). Details: 25 µM.
Experimental: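 Hyphal fragments of M. mycetomatis MM55 or F. senegalensis CBS197.79 in RPMI 1640/MOPS were exposed to each MMV COVID Box or Global Health Priority Box compound at 100 or 25 µM for 7 days at 37 °C. Viability was read with MTS (490 nm, M. mycetomatis) or resazurin (600 nm, F. senegalensis), background-corrected with a medium-only control and expressed as % growth relative to the untreated growth control. Inhibition of more than 80% was taken as growth inhibition.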
In the case of `Cn1cc(CN2CCc3c(c(C(=O)NCc4nccs4)nn3Cc3ccccc3)C2)c2ccccc21`, the growth is reported as 88.4% (inactive). With `CC(C)(C)NC(=O)[C@@H]1CN(Cc2cccnc2)CCN1C[C@@H](O)C[C@@H](Cc1ccccc1)C(=O)N[C@H]1c2ccccc2C[C@H]1O` the growth was 113% (inactive). With `FC(F)(F)c1cc(Cl)cc(Nc2nc3cnc(NCC4CC4)nc3n2C2CCNCC2)c1` the growth was 53.7% (inactive). For `CC[C@H](Nc1ncnc2[nH]cnc12)c1nc2cccc(F)c2c(=O)n1-c1ccccc1`, the growth was 103% (inactive). In the case of `CNc1ccc2cc(NC(=O)c3ccc(C(F)(F)F)c(Cl)c3)ccc2n1`, the growth is reported as 6.89% (active). For `CC1(C)CCC(CO)(NC(=O)c2cc3c(F)cc(F)cc3[nH]2)CC1`, the growth was 28.6% (inactive). With `CC(C)CN(C[C@@H](O)[C@H](Cc1ccccc1)NC(=O)O[C@H]1CO[C@H]2OCC[C@H]21)S(=O)(=O)c1ccc(N)cc1` the growth was 130% (inactive). For `COc1ccc(-c2nc3c(NCc4ccccc4)nccc3[nH]2)c(OC)c1`, the growth was 6.23% (active). For `Cc1cc(Cl)ccc1NC(=S)N(C)C`, the growth was 106% (inactive). For `Cc1ccc(C(=O)Nc2ccc(CN3CCN(C)CC3)c(C(F)(F)F)c2)cc1C#Cc1cnc2cccnn12`, the growth was 16.4% (active). For `CCN(CC)Cc1cc(Nc2ccnc3cc(Cl)ccc23)ccc1O`, the growth was 81.3% (inactive). For `Cc1ccc(-c2noc(-c3ccccc3)n2)cc1`, the growth was 43.1% (inactive). For `c1cc(-c2n[nH]c3ccc(-c4n[nH]c(C5CCCN5)n4)cc23)ccc1CNC1CC1` (stereo not given), the growth was 70.2% (inactive). `O=c1[nH]c2ccccc2n1CCCN1CCN(C(c2ccccc2)c2ccccc2)CC1` was tested, and the growth was 91.1% (inactive). For `O=C(Nc1cnc2ccccc2c1)c1ccccc1C(=O)c1ccc(F)cc1`, the growth was 92.9% (inactive). For `CN(C)CCNC(=O)c1ccc(Nc2nccc(-c3ccc(Cl)c(Cl)c3)n2)cc1`, the growth was 5.83% (active). `C[C@@H]1CCCN1CCc1cc2cc(-c3ccc(C#N)cc3)ccc2o1` was tested, and the growth was 71.7% (inactive). `CO[C@H]1C[C@@H]2CC[C@@H](C)[C@@](O)(O2)C(=O)C(=O)N2CCCC[C@H]2C(=O)O[C@H]([C@H](C)C[C@@H]2CC[C@@H](O)[C@H](OC)C2)CC(=O)[C@H](C)/C=C(\C)[C@@H](O)[C@@H](OC)C(=O)[C@H](C)C[C@H](C)/C=C/C=C/C=C/1C` was tested, and the growth was 120% (inactive). In the case of `CC(C)(C)c1nn(-c2ccc(Cl)cc2)c2[nH]c(=O)c(CNCc3ccc4c(c3)OCO4)cc12`, the growth is reported as 5.51% (active). For `Cc1cnc2nc(NC3COc4ccc(F)cc43)nc(NC3CCC4(CCCC4)CC3)c2c1` (stereo not given), the growth was 73.6% (inactive).

Same assay, conditions: 100 µM
`Cn1cc(CN2CCc3c(c(C(=O)NCc4nccs4)nn3Cc3ccccc3)C2)c2ccccc21` was tested, and the growth was 32.5% (inactive). `CC(C)(C)NC(=O)[C@@H]1CN(Cc2cccnc2)CCN1C[C@@H](O)C[C@@H](Cc1ccccc1)C(=O)N[C@H]1c2ccccc2C[C@H]1O` was tested, and the growth was 90.8% (inactive). With `FC(F)(F)c1cc(Cl)cc(Nc2nc3cnc(NCC4CC4)nc3n2C2CCNCC2)c1` the growth was 4.76% (active). In the case of `CC[C@H](Nc1ncnc2[nH]cnc12)c1nc2cccc(F)c2c(=O)n1-c1ccccc1`, the growth is reported as 83.5% (inactive). For `CNc1ccc2cc(NC(=O)c3ccc(C(F)(F)F)c(Cl)c3)ccc2n1`, the growth was 77.4% (inactive). In the case of `CC1(C)CCC(CO)(NC(=O)c2cc3c(F)cc(F)cc3[nH]2)CC1`, the growth is reported as 6.07% (active). With `CC(C)CN(C[C@@H](O)[C@H](Cc1ccccc1)NC(=O)O[C@H]1CO[C@H]2OCC[C@H]21)S(=O)(=O)c1ccc(N)cc1` the growth was 90.5% (inactive). With `COc1ccc(-c2nc3c(NCc4ccccc4)nccc3[nH]2)c(OC)c1` the growth was 7.79% (active). `Cc1cc(Cl)ccc1NC(=S)N(C)C` was tested, and the growth was 147% (inactive). With `Cc1ccc(C(=O)Nc2ccc(CN3CCN(C)CC3)c(C(F)(F)F)c2)cc1C#Cc1cnc2cccnn12` the growth was 10.5% (active). For `CCN(CC)Cc1cc(Nc2ccnc3cc(Cl)ccc23)ccc1O`, the growth was 43.4% (inactive). `Cc1ccc(-c2noc(-c3ccccc3)n2)cc1` was tested, and the growth was 90.5% (inactive). With `c1cc(-c2n[nH]c3ccc(-c4n[nH]c(C5CCCN5)n4)cc23)ccc1CNC1CC1` (stereo not given) the growth was 31.7% (inactive). For `O=c1[nH]c2ccccc2n1CCCN1CCN(C(c2ccccc2)c2ccccc2)CC1`, the growth was 5.01% (active). For `O=C(Nc1cnc2ccccc2c1)c1ccccc1C(=O)c1ccc(F)cc1`, the growth was 91.8% (inactive). With `CN(C)CCNC(=O)c1ccc(Nc2nccc(-c3ccc(Cl)c(Cl)c3)n2)cc1` the growth was 4.93% (active). With `C[C@@H]1CCCN1CCc1cc2cc(-c3ccc(C#N)cc3)ccc2o1` the growth was 4.57% (active). `CO[C@H]1C[C@@H]2CC[C@@H](C)[C@@](O)(O2)C(=O)C(=O)N2CCCC[C@H]2C(=O)O[C@H]([C@H](C)C[C@@H]2CC[C@@H](O)[C@H](OC)C2)CC(=O)[C@H](C)/C=C(\C)[C@@H](O)[C@@H](OC)C(=O)[C@H](C)C[C@H](C)/C=C/C=C/C=C/1C` was tested, and the growth was 69.3% (inactive). With `CC(C)(C)c1nn(-c2ccc(Cl)cc2)c2[nH]c(=O)c(CNCc3ccc4c(c3)OCO4)cc12` the growth was 6.74% (active). With `Cc1cnc2nc(NC3COc4ccc(F)cc43)nc(NC3CCC4(CCCC4)CC3)c2c1` (stereo not given) the growth was 38.8% (inactive).
